Assay results published in PubChem BioAssay (NCI).
About 79,000 compounds went through this panel and 15% of them were active in at least one assay; those are over-represented in the sample as a whole. Calls of active or inactive are those of the source. No stated cut-off is given here; in the data, active means growth inhibition above about 70%; inactive means the rest.

How the values were obtained:
[1] = NCI Yeast Anticancer Drug Screen. Data for the mec2-1 strain (AID 157); settings: S. cerevisiae mec2-1 strain, active compounds read high
How it was run: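 Strain: mec2-1 (DNA repair/cell cycle alteration). Compound exposure, then growth measured; inhibition expressed relative to vehicle.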

[2] = NCI Yeast Anticancer Drug Screen. Data for the rad14 strain (AID 159);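 further: 0% = growth of vehicle-treated control cultures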; settings: S. cerevisiae rad14 strain growth inhibition, active compounds read high
How it was run: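 DNA repair-defective yeast, compound-exposed; % growth inhibition derived by comparison with vehicle-treated controls.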

[3] = NCI Yeast Anticancer Drug Screen. Data for the sgs1 mgt1 strain (AID 161);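 further: 0% = growth of cultures given vehicle only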; settings: S. cerevisiae sgs1 mgt1 strain, active compounds read high
How it was run: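 Mutant yeast exposed to compound; growth scored against vehicle-only wells.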

[4] = NCI Yeast Anticancer Drug Screen. Data for the cln2 rad14 strain (AID 165);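 further: 0% = growth equal to vehicle treated cultures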; settings: S. cerevisiae cln2 rad14 strain, active compounds read high
How it was run: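 Compounds are applied to the cln2 rad14 yeast strain, and growth is then compared with that of vehicle-treated cultures to give inhibition.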

[5] = NCI Yeast Anticancer Drug Screen. Data for the bub3 strain (AID 167); settings: S. cerevisiae bub3 mutant strain, active compounds read high
How it was run: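 In this screen, a yeast mutant lacking normal mitotic checkpoint function is challenged with compound. Relative growth versus vehicle gives the inhibition value.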

[6] = NCI Yeast Anticancer Drug Screen. Data for the wt2 strain (AID 169);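 further: 0% = growth of vehicle-treated yeast cultures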; settings: S. cerevisiae wt2 strain growth inhibition, active compounds read high
How it was run: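 This strain belongs to a panel of yeast strains with defined genetic alterations in DNA damage repair or cell cycle control. Compounds are applied, and growth inhibition is measured against vehicle-treated cultures.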

[7] = NCI Yeast Anticancer Drug Screen. Data for the mlh1 strain (AID 171);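 further: 0% = growth of vehicle-treated control cultures of the same strain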; settings: S. cerevisiae mlh1 strain growth inhibition, active compounds read high
How it was run: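 Growth of the mutant yeast strain after compound exposure, expressed as inhibition relative to vehicle-only controls.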

[8] = NCI Yeast Anticancer Drug Screen. Data for the mlh1 rad18 strain (AID 175); settings: S. cerevisiae mlh1 rad18 strain growth inhibition, active compounds read high
How it was run: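 Read-out is yeast growth inhibition, calculated against vehicle-only controls. The compound was applied to a strain engineered with DNA damage repair alterations.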

[9] = NCI Yeast Anticancer Drug Screen. Data for the rad18 strain (AID 177); settings: S. cerevisiae rad18 mutant growth inhibition, active compounds read high
How it was run: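 Growth of the mutant yeast strain after compound exposure, normalised to vehicle-only cultures.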

[10] = NCI Yeast Anticancer Drug Screen. Data for the wt1 strain (AID 149);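 further: 0% = growth of vehicle-treated wt1 cultures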; settings: S. cerevisiae wt1 strain (SPY 50644) growth inhibition, active compounds read high
How it was run: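 wt1 strain grown with compound or vehicle; inhibition taken from the growth difference.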

[11] = NCI Yeast Anticancer Drug Screen. Data for the rad50EPP+ strain (AID 151);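 further: 0% = growth of vehicle-treated control cultures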; settings: S. cerevisiae rad50 mutant strain, active compounds read high
How it was run: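 Compounds were applied to the rad50EPP+ yeast strain, which bears a defined DNA repair alteration, and growth inhibition was determined relative to vehicle-treated cultures.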

[12] = NCI Yeast Anticancer Drug Screen. Data for the mgt1 strain (AID 153); settings: S. cerevisiae mgt1 mutant growth inhibition, active compounds read high
How it was run: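 Strain: mgt1 yeast, one of a set carrying defined DNA damage repair or cell cycle control alterations. Compound-treated growth compared with vehicle.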

[13] = NCI Yeast Anticancer Drug Screen. Data for the rad50 strain (AID 155);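 further: 0% = growth of vehicle-only cultures of the same strain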; settings: S. cerevisiae rad50 strain growth inhibition, active compounds read high
How it was run: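 DNA repair mutant yeast, compound exposure, growth read-out; inhibition is taken relative to vehicle.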

[14] = NCI Yeast Anticancer Drug Screen. Data for the CLN2oe strain (AID 163);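 further: 0% = growth of vehicle-only control cultures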; settings: S. cerevisiae CLN2oe strain, active compounds read high
How it was run: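 Growth of a genetically modified yeast strain is measured after compound exposure and compared with cultures given vehicle alone.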

[15] = NCI Yeast Anticancer Drug Screen. Data for the sgs1 strain (AID 173);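 further: 0% = growth of vehicle-only control cultures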; settings: S. cerevisiae sgs1 mutant, active compounds read high
How it was run: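 Growth of a yeast strain bearing a defined genetic alteration is measured after compound treatment. Inhibition is expressed relative to vehicle-only controls.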

[16] = at 5.0 µM (retest, dose inferred, filed as 0.5)
[17] = at 50.0 µM (retest, dose inferred, filed as 5.0)

Measured: growth inhibition

CC(C(=O)N1C(=O)N(C(=O)[C@H](C)C(O)c2ccccc2)[C@H](c2ccccc2)[C@H]1c1ccccc1)[C@@H](O)c1ccccc1 (some centres undefined)
active: [3]; at 50.0 µM 83.4% | [4]; [16] 71% | [4]; at 50.0 µM 77.2% | [5]; [17] 90% | [5]; at 50.0 µM 84.2% | [8]; at 50.0 µM 82.2%
inactive: [1]; at 100.0 µM 55% | [2]; at 1.2 µM -7% | [2]; at 3.7 µM -12% | [2]; at 11.0 µM 1% | [2]; at 33.0 µM 15% | [2]; at 100.0 µM 36% | [3]; [16] -12% | [3]; [17] 38% | [4]; [17] 59% | [5]; at 1.2 µM -4% | [5]; at 3.7 µM -3% | [5]; [16] -27% | [5]; at 11.0 µM 5% | [5]; at 33.0 µM 23% | [5]; at 100.0 µM 48% | [6]; at 1.2 µM -8% | [6]; at 3.7 µM -7% | [6]; at 11.0 µM 4% | [6]; at 33.0 µM 41% | [6]; at 100.0 µM 62% | [7]; at 1.2 µM -3% | [7]; at 3.7 µM -4% | [7]; at 11.0 µM 14% | [7]; at 33.0 µM 45% | [7]; at 100.0 µM 57% | [8]; [16] 7% | [8]; [17] 37% | [9]; at 1.2 µM 0% | [9]; at 3.7 µM 6% | [9]; at 11.0 µM 25% | [9]; at 33.0 µM 45% | [9]; at 100.0 µM 53%

COc1cc(CC2CC(c3ccc4c(c3)OCO4)OC2=O)cc(OC)c1OC (centres undefined)
active: [5]; at 100.0 µM 82%
inactive: [10]; at 1.2 µM -2% | [10]; at 3.7 µM -3% | [10]; at 11.0 µM -4% | [10]; at 33.0 µM -3% | [10]; at 100.0 µM 0% | [11]; at 1.2 µM -2% | [11]; at 3.7 µM -1% | [11]; at 11.0 µM 0% | [11]; at 33.0 µM 3% | [11]; at 100.0 µM 8% | [12]; at 1.2 µM -1% | [12]; at 3.7 µM 1% | [12]; at 11.0 µM 1% | [12]; at 33.0 µM 1% | [12]; at 100.0 µM 6% | [13]; at 1.2 µM 0% | [13]; at 3.7 µM 1% | [13]; [16] -6% | [13]; at 11.0 µM 3% | [13]; at 33.0 µM 8% | [13]; [17] 12% | [13]; at 50.0 µM -10.2% | [13]; at 100.0 µM 13% | [1]; at 1.2 µM 0% | [1]; at 3.7 µM -2% | [1]; [16] 6% | [1]; at 11.0 µM 2% | [1]; at 33.0 µM 7% | [1]; [17] 11% | [1]; at 50.0 µM -13.4% | [1]; at 100.0 µM 16% | [2]; at 1.2 µM -2% | [2]; at 3.7 µM -3% | [2]; at 11.0 µM -1% | [2]; at 33.0 µM 4% | [2]; at 100.0 µM 12% | [3]; [16] 2% | [3]; [17] 6% | [3]; at 50.0 µM -2.9% | [14]; at 1.2 µM 2% | [14]; at 3.7 µM 1% | [14]; at 11.0 µM 5% | [14]; at 33.0 µM 7% | [14]; at 100.0 µM 15% | [4]; [16] -1% | [4]; [17] 7% | [4]; at 50.0 µM 1.35% | [5]; at 1.2 µM 15% | [5]; at 3.7 µM 28% | [5]; [16] 24% | [5]; at 11.0 µM 43% | [5]; at 33.0 µM 58% | [5]; [17] 54% | [5]; at 50.0 µM 38.5% | [6]; at 1.2 µM -2% | [6]; at 3.7 µM -4% | [6]; at 11.0 µM -3% | [6]; at 33.0 µM -5% | [6]; at 100.0 µM 0% | [7]; at 1.2 µM -4% | [7]; at 3.7 µM -3% | [7]; at 11.0 µM -1% | [7]; at 33.0 µM 3% | [7]; at 100.0 µM 11% | [15]; at 1.2 µM -2% | [15]; at 3.7 µM -2% | [15]; at 11.0 µM -2% | [15]; at 33.0 µM 0% | [15]; at 100.0 µM 9% | [8]; [16] -2% | [8]; [17] 8% | [8]; at 50.0 µM 18.2% | [9]; at 1.2 µM -4% | [9]; at 3.7 µM -3% | [9]; at 11.0 µM -1% | [9]; at 33.0 µM 0% | [9]; at 100.0 µM 10%

Cc1cc(S(=O)(=O)/N=C(/NN)NNc2cccc(C(F)(F)F)n2)c(S)cc1Cl
inactive: [10]; at 1.2 µM 0% | [10]; at 3.7 µM -2% | [10]; at 11.0 µM -2% | [10]; at 33.0 µM -7% | [10]; at 100.0 µM 10% | [11]; at 1.2 µM -8% | [11]; at 3.7 µM -24% | [11]; at 11.0 µM -28% | [11]; at 33.0 µM -52% | [11]; at 100.0 µM -50% | [12]; at 1.2 µM -3% | [12]; at 3.7 µM -3% | [12]; at 11.0 µM -5% | [12]; at 33.0 µM 10% | [12]; at 100.0 µM 18% | [13]; at 1.2 µM 0% | [13]; at 3.7 µM -2% | [13]; [16] 1% | [13]; at 11.0 µM -3% | [13]; at 33.0 µM -3% | [13]; [17] 52% | [13]; at 50.0 µM -7.1% | [13]; at 100.0 µM 10% | [1]; at 1.2 µM 0% | [1]; at 3.7 µM 2% | [1]; [16] -7% | [1]; at 11.0 µM -3% | [1]; at 33.0 µM -7% | [1]; [17] 8% | [1]; at 50.0 µM 7.75% | [1]; at 100.0 µM 16% | [2]; at 1.2 µM -1% | [2]; at 3.7 µM -1% | [2]; at 11.0 µM 1% | [2]; at 33.0 µM -1% | [2]; at 100.0 µM 14% | [3]; [16] -10% | [3]; [17] 44% | [3]; at 50.0 µM 30.6% | [14]; at 1.2 µM 3% | [14]; at 3.7 µM 1% | [14]; at 11.0 µM -2% | [14]; at 33.0 µM -12% | [14]; at 100.0 µM 3% | [4]; [16] 4% | [4]; [17] 25% | [4]; at 50.0 µM 41.5% | [5]; at 1.2 µM 4% | [5]; at 3.7 µM 1% | [5]; [16] -4% | [5]; at 11.0 µM -3% | [5]; at 33.0 µM -4% | [5]; [17] 47% | [5]; at 50.0 µM -17.4% | [5]; at 100.0 µM 12% | [6]; at 1.2 µM 0% | [6]; at 3.7 µM -2% | [6]; at 11.0 µM -3% | [6]; at 33.0 µM -5% | [6]; at 100.0 µM 18% | [7]; at 1.2 µM -3% | [7]; at 3.7 µM -2% | [7]; at 11.0 µM -4% | [7]; at 33.0 µM -5% | [7]; at 100.0 µM 19% | [15]; at 1.2 µM -1% | [15]; at 3.7 µM 1% | [15]; at 11.0 µM -2% | [15]; at 33.0 µM -1% | [15]; at 100.0 µM 25% | [8]; [16] 21% | [8]; [17] 52% | [8]; at 50.0 µM 19.6% | [9]; at 1.2 µM 0% | [9]; at 3.7 µM -1% | [9]; at 11.0 µM -6% | [9]; at 33.0 µM -3% | [9]; at 100.0 µM 16%
